Inhibition data for 102 molecules are collected here from PubChem BioAssay AID774 (SRMLSC, 2007).

The structures appear in SMILES notation. The campaign covered roughly 65,000 compounds. About 15 (0.02%) were called active. A selection follows. A number with no mark means an inactive call.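 The calls were made as follows: active = single-dose screening hits from any of four coupled enzyme assays that gave an IC50 when retested across doses; inconclusive = no clear call, values can overlap the other calls; inactive = the rest.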

This assay is described as follows: inhibitors of PK/LDH coupling enzymes, profiling panel, artefact control, biochemical, MLSMR library (AID 774).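 Also: the DPM-DC format reads NADH fluorescence rather than 340 nm absorbance.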 Particulars: coupled PK/LDH NADH assays, four targets; at 10 µM; stronger effect = higher value.
A word on the inhibition: it is the drop in the measured response relative to a control, in per cent. In the case of `COc1cc(OC)cc(C(=O)Nc2ccc(-c3nc4ccccc4o3)c(O)c2)c1`, the inhibition was 9%.
`CC1(C)C(=O)Nc2ccccc2N1C(=O)COC(=O)Cn1cnc2ccccc2c1=O`: the inhibition was 11%.
The result for `CC1CCCCC1NC(=O)CCS(=O)(=O)c1cccc2nonc12` (configuration not stated) reads 2%; that for `c1csc(CN2CCN(Cc3cccs3)C2c2cccs2)c1`, 5%.
Turning to `O=C(CSc1nnc(Cc2ccccc2)n1-c1ccccc1)N1CCOCC1`, the inhibition is 5%.
The result for `CCc1c(O)nc(SCC(=O)N2CCCCC2)n(-c2ccccc2C)c1=O` reads 11%; that for `O=C(NC1CCN(Cc2ccccc2)CC1)c1ccccc1F`, 1%; that for `Cc1ccc(NC(=O)c2cc(-c3ccc(C)o3)nc3ccccc23)nc1`, 5%.
For `CCOC(=O)C1CCN(C(=O)Cc2c(C(=O)O)[nH]c3ccccc23)CC1`, the inhibition was 1%.
The same measure for `Cc1ccn2cc(C(=O)NC3CCN(Cc4ccccc4)CC3)nc2c1`: 4%.
Take `CC1Cc2ccccc2N1C(=O)CSc1nc2ccccc2o1` (configuration not stated): the inhibition is 4%.
The same measure for `COC(=O)CN(c1cccc(C(C)=O)c1)S(C)(=O)=O`: 6%; for `C[N+](C)(C)CCOP(=O)([O-])OC[C@H](O)CO`: 2%.
The result for `COc1ccc(OC)c(C(=O)c2coc3ccc(OC)cc23)c1` reads 0%.
The result for `Cc1cc(C)nc(NC2=NCC(=O)N2c2ccc(Cl)cc2)n1` reads 2%; that for `Nc1ccc(-n2nncc2-c2ccco2)cc1`, 3%.
In the case of `CCOC(=O)CSc1nnc(CNC(=O)c2ccco2)n1-c1ccc(F)cc1`, the inhibition was 5%.
`CCOC(=O)C1C(=O)NC(N2CCN(c3ccccc3)CC2)=NC1c1ccco1` (configuration not stated): the inhibition is 7%.
Regarding `O=C(O)C1CCCN1S(=O)(=O)c1ccc2c(c1)CCC2` (configuration not stated), the inhibition was 8%.
The same measure for `CNC(=O)n1ccc(C(=O)N2CCCCC2)n1`: 2%; for `Cc1ccc(-c2ccc(=O)n(CC(=O)NCCCN3CCCCC3)n2)cc1`: 8%; for `CN(Cc1ccccc1)c1nc2c(c(=O)[nH]c(=O)n2C)n1CCSc1nc2ccccc2[nH]1`: 4%.
Regarding `COC(=O)C(C)N(C#N)c1nc(C)nc(C)n1` (configuration not stated), the inhibition was 9%.
As for `CCOc1ccc(NC(=O)Nc2ccc(N(C)C(C)=O)cc2)cc1`, the inhibition was 4%.
The same measure for `CC(c1ccco1)N(C(=O)c1ccc(S(=O)(=O)N2CCCCC2)cc1)c1ccccn1` (configuration not stated): 1%.
The same measure for `Cc1ccc(-c2nc(COC(=O)c3c(C)noc3C)cs2)cc1`: 7%; for `COc1ccc(OCc2cccc(C(=O)N3CCCC3)c2)cc1`: 9%; for `CCOC(=O)N1CCN(C(=O)c2ccc(CN(c3ccc(C)c(C)c3)S(C)(=O)=O)cc2)CC1`: 2%.
For the molecule `CCOC(=O)N1CCN(C(=O)COc2ccc(Br)cc2)CC1`, the inhibition is 5%.
The same measure for `COc1ccccc1C(=O)N1CCN=C1SCc1cccnc1`: 2%; for `Cn1c(=O)[nH]c(=O)c2c1nc(CN(Cc1ccccc1)Cc1ccccc1)n2CCN1CCOCC1`: 0%.
For `CCOC(=O)c1nnn(-c2nc(OC)nc(N(C)C)n2)c1-c1ccccc1`, the inhibition was 6%.
The result for `O=C(CSc1nc2ccccc2o1)N1CCN(c2ccc(Cl)cc2)CC1` reads 3%; that for `CCOC(=O)N1CCN(C(=O)CN(C2CCCCC2)S(C)(=O)=O)CC1`, 3%; that for `O=C(C1CCN(CC2CCCCC2)CC1)N1CCCC1`, 17%.
The result for `O=C(CS(=O)(=O)c1cn(Cc2ccc(Cl)cc2)c2ccccc12)N1CCOCC1` reads 1%.
Take `CC1CN(c2cc(=O)n(-c3cccc(Br)c3)c(=O)[nH]2)CC(C)O1` (configuration not stated): the inhibition is 2%.
As to `OC(COc1cccc(OCC(O)CN2CCCC2)c1)CN1CCCC1` (configuration not stated), the inhibition was 3%.
The same measure for `COc1ccc(C2CC(c3ccc(C)cc3)Nc3nc(N)nn32)cc1` (configuration not stated): 1%; for `CCOc1ccc(-c2nnn(CC(=O)N3CCN(c4ccc(F)cc4)CC3)n2)cc1OCC`: 1%; for `COc1ccccc1Cc1nc(-c2ccc(C)cc2)no1`: 1%.
With `Cc1cc(=O)[nH]c(=S)[nH]1`, the inhibition is 0%.
The result for `COc1ccccc1C1/C(=C(/O)c2ccc(OC(C)C)cc2)C(=O)C(=O)N1c1cc(C)on1` (configuration not stated) reads 5%.
The result for `OCCCNC(c1ccccc1)c1ccc(O)cc1` (configuration not stated) reads 6%; that for `Cc1cc(C(F)(F)F)nn1CC(=O)N1CCCC1`, 2%.
The result for `CCOC(=O)Cn1c(SC)nc2sc3c(c2c1=O)CC(C)(C)OC3` reads 4%; that for `COCCNC(=O)c1ccccc1-c1nc(-c2ccccc2Cl)no1`, 4%.
With `Cc1nc(CNS(=O)(=O)c2cccnc2)cs1`, the inhibition is 5%.
With `Cc1cc(C)nc(N(C#N)CC(=O)Nc2ccccc2)n1`, the inhibition is 7%.
The same measure for `COc1ccc(-c2noc(CN(C)S(=O)(=O)c3ccc(C)cc3)n2)cc1`: 6%; for `CN1CCN(S(=O)(=O)c2ccc(NC(=O)c3ccco3)cc2)CC1`: 2%.
For the molecule `CCOc1ccc(CN(Cc2ccco2)C(c2cccs2)c2nnnn2C(C)(C)C)cc1` (configuration not stated), the inhibition was 1%.
The result for `CCOC(=O)c1ccc(N2C(=O)CC(N3CC(C)OC(C)C3)C2=O)cc1` (configuration not stated) reads 3%; that for `CC(=O)Nc1ccc(S(=O)(=O)N2CCN(C3CCCCCCC3)CC2)cc1`, 6%.
For `CC(C)(C)c1ccc(C(=O)NCCC(=O)NCc2ccco2)cc1`, the inhibition is 6%.
The result for `CCSC1(SCC)N=C(N)C2(C#N)C(c3ccccc3)NC(C)=CC12C#N` (configuration not stated) reads 1%; that for `COc1ccccc1-n1nnnc1S(=O)(=O)Cc1ccc(Cl)cc1`, 5%.
Turning to `Cc1noc(C)c1S(=O)(=O)N(CC(=O)Nc1ccc2c(c1)OCCO2)c1ccc(C(C)C)cc1`, the inhibition was 8%.
The same measure for `CCCCOC(=O)c1[nH]c(C)c(C(=O)OC)c1C`: 1%; for `CC(Oc1ccc(Cl)cc1)C(=O)Nc1ncccn1` (configuration not stated): 5%; for `Cc1noc(C)c1CSc1nc2cc(S(=O)(=O)N3CCOCC3)ccc2o1`: 4%.
The same measure for `O=C1CCC(=O)N1CCOP1(=O)COc2ccccc2OC1`: 4%; for `O=C(NCc1ccc2c(c1)OCO2)c1cc2c(s1)CS(=O)(=O)C2`: 6%; for `CCCOP(=O)(c1ccc(N(C)C)cc1)C(O)c1cc(OC)c(OC)c(OC)c1` (configuration not stated): 2%.
As for `CSc1nc(C)nc2c1c(=O)n(C)c(=O)n2C`, the inhibition was 5%.
As to `Cc1nc(NCc2ccccc2)c(C(N)=O)c2c1COC(C)(C)C2`, the inhibition was 11%.
For the molecule `CCN(CC)CCNC(=O)C1c2ccccc2C(=O)N(C)C1c1cn(C)c2ccccc12` (configuration not stated), the inhibition was 6%.
The same measure for `CCOc1cc(C(=O)N2CCc3cc(OC)c(OC)cc3C2)ccc1OC(F)F`: 7%; for `Cc1cc(N2CCCC2)n2nc(C)c(-c3ccccc3)c2n1`: 8%; for `CSCCC(NC(N)=O)C(=O)N(C)CC(=O)Nc1ccc(C)cc1` (configuration not stated): 8%.
The result for `CC(NCCO)C(=O)C12CC3CC(CC(C3)C1)C2` (configuration not stated) reads 4%; that for `O=P(O)(CP(=O)(c1ccccc1)c1ccccc1)c1ccccc1`, 6%.
The result for `COC(=O)c1cc(NC(=O)CN2CCC(C(N)=O)(N3CCCCC3)CC2)cc(C(=O)OC)c1` reads 4%; that for `ON=C1/C(=N\O)CC2(C/C1=N/O)OCCO2`, 2%.
As to `CCc1ccccc1NC(=O)CSc1nnc([C@@H](NC(=O)OC(C)(C)C)C(C)CC)o1` (some centres not stated), the inhibition was 5%.
Turning to `COc1ccc(-n2ncc3c(N4CCc5ccccc54)ncnc32)cc1`, the inhibition is 6%.
The same measure for `CCOc1ccc(S(=O)(=O)N(CC(=O)O)c2ccccc2)cc1`: 1%.
The same measure for `CCOc1cccc(NC(=O)CC#N)c1`: 6%; for `COC(=O)c1sccc1NC(=O)c1csc2c1CCCC2`: 5%.
The result for `CCOC(=O)CNC(=O)CSc1nnc(COc2ccc(Cl)cc2)n1CC` reads 8%.
Take `N#Cc1ccc(OCCN2C(=O)NC3(CCSC3)C2=O)cc1` (configuration not stated): the inhibition was 14%.
With `CS(=O)(=O)N(Cc1nc2sc3c(c2c(=O)[nH]1)CCCC3)C1CCCCC1`, the inhibition was 3%.
The result for `CCn1nc(NC(=O)c2ccco2)c2cc3ccc(C)cc3nc21` reads 9%.
The result for `N#CC(C(=O)c1ccc(S(=O)(=O)N2CCCCCC2)cc1)c1nc2ccccc2[nH]1` (configuration not stated) reads 8%; that for `CC(=O)N(Cc1cccs1)C1CCOC(C)(C)C1` (configuration not stated), 5%.
With `CCn1c(NCCc2ccc(OC)c(OC)c2)nc2c1c(=O)n(C)c(=O)n2C`, the inhibition is 7%.
As for `Nc1nc(SCCOc2ccccc2)n[nH]1`, the inhibition is 1%.
The same measure for `N#C/C=C\Oc1ccc(Cl)cc1N`: 7%; for `Cc1nnc(NC(=O)CSc2nccn2-c2cccc(C)c2C)s1`: 5%; for `O=C(NCc1ccco1)c1cc2sccc2n1Cc1ccc(F)cc1`: 5%.
In the case of `CCOc1ccc(-c2cn(S(=O)(=O)c3cccc4nsnc34)nc2N)cc1`, the inhibition was 5%.
As to `O=C(CCn1c(=O)[nH]c2ccccc2c1=O)NCCCN1CCN(c2cccc(Cl)c2)CC1`, the inhibition is 1%.
Turning to `CC1=CC(C)(C)N(C(=O)CSc2nccn2C)c2cc(C)ccc21`, the inhibition is 0%.
On to `O=C(O)CCSc1nnc(-c2ccccc2)n1-c1ccccc1`, for which the inhibition was 4%.
For `CSc1nnc(CNC(=O)c2ccccc2)n1-c1ccc(F)cc1`, the inhibition was 0%.
Consider `CC(NC(=O)Nc1ccccc1)c1ccccc1` (configuration not stated), for which the inhibition was 10%.
As for `CC(=O)c1cc(C#N)c(SCC(=O)C(C)(C)C)nc1C`, the inhibition was 1%.
For `COc1cccc(NC(=O)Nc2nnc(N3CCCCC3C)s2)c1` (configuration not stated), the inhibition was 7%.
For `CCCn1cc(SCC(N)=O)c2ccccc21`, the inhibition is 1%.
The result for `COc1ccc(S(=O)(=O)N2CCC(C(=O)N3CCc4ccccc4C3)CC2)cc1OC` reads 2%; that for `CCOC(=O)N1CCC(O)(c2cc(C)c(C)cc2C)CC1`, 3%; that for `O=C(CNS(=O)(=O)c1ccc(Br)s1)NCc1ccc2c(c1)OCO2`, 5%.
